One may read the Inhibition as the relative decrease from the control value, in per cent.

This note sets out measurements from ChEMBL document CHEMBL4513141, “CO-ADD screening of NIH (USA) - Clinical Collection” (2021).

In one experiment the test system is Staphylococcus aureus. Particulars: Concentration 20 uM; ASSAY_TEST Inhibition of Bacterial Growth; detection method Absorption (OD600); MEDIA CAMHB; plate type 384well; NBS; CORNING #3640; time 18 hr.
The next experiment concerns Escherichia coli. Particulars: Concentration 20 uM; ASSAY_TEST Inhibition of Bacterial Growth; detection method Absorption (OD600); MEDIA CAMHB; plate type 384well; NBS; CORNING #3640; time 18 hr.

Results with a measured potency or affinity are listed apart.

Regarding `Cc1nc(=O)c2cc(CN(C)c3ccc(C(=O)N[C@@H](CCC(=O)O)C(=O)O)s3)ccc2[nH]1` [RALTITREXED], the Inhibition is 9.09% with Staphylococcus aureus and 2.78% in the experiment on Escherichia coli.
Taken in the same sequence, the figures for `CC(=O)O[C@H]1C[C@@H]2CC[C@@H]3[C@H](CC[C@@]4(C)[C@H]3C[C@H]([N+]3(C)CCCCC3)[C@@H]4OC(C)=O)[C@@]2(C)C[C@@H]1N1CCCCC1.[Br-]` [VECURONIUM BROMIDE] were -16.09% and 5.67%.
The corresponding values for `O=C(NCCO[N+](=O)[O-])c1cccnc1` [NICORANDIL] are 13.24% and 8.35%.
